Results taken from PubChem BioAssay (NCI).
Compounds without any hit were thinned out: in the full panel of roughly 83,000, 20% have a hit.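 Method: cells in 96-well plates; compound added at one concentration; 48 h incubation; percent growth measured; values under 10 scored active.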 Calls of active or inactive are those of the source.

Tests used:
Experiment in all cases: NCI-60 one-dose screen, 48 h (100 = growth as untreated, 0 = no growth, -100 = all killed)
[1] = tested on: T-47D breast; conditions: 10 µM
[2] = tested on: BT-549 breast; conditions: 10 µM unless noted
[3] = tested on: MDA-MB-435 melanoma; conditions: 10 µM unless noted
[4] = tested on: SW-620 colon; conditions: 10 µM unless noted
[5] = tested on: MCF7 breast; conditions: 10 µM unless noted
[6] = tested on: HCT-116 colon; conditions: 10 µM unless noted
[7] = tested on: KM12 colon; conditions: 10 µM unless noted
[8] = tested on: HCC-2998 colon; conditions: 10 µM unless noted

Measured: growth

Cc1ccc(S(=O)(=O)c2ccc3[nH]c(=O)[nH]c(=O)c3c2)cc1
inactive: [1] 90.9% | [2] 92.4% | [3] 116% | [4] 105% | [5] 91.5% | [6] 90.9% | [7] 106%

Clc1ccc(C2=NN(c3ccccc3)[C@H](c3cn(-c4ccccc4)nc3-c3ccccc3)C2)cc1
inactive: [1] 112% | [2] 112% | [3] 99.8% | [4] 107% | [5] 97.5% | [6] 90% | [7] 104%

O=C1CN2CCC1C/C2=C\c1ccnc2c(Cl)cccc12 (configuration not stated)
inactive: [1] 93.6% | [2] 108% | [3] 101% | [4] 101% | [5] 45.7% | [6] 98.5% | [7] 101%

CCOC(=O)c1c(-c2cc(OC)c(OC)c(OC)c2)csc1N
active: [3] -1.03%
inactive: [1] 94% | [2] 117% | [4] 76.6% | [5] 78.1% | [6] 90.4% | [7] 64.2%

COc1ccc(-n2c(SCc3cc(OC)c(OC)c(OC)c3)nc3ccc(C)cc3c2=O)c(OC)c1
inactive: [1] 33.1% | [2] 32.1% | [4] 21% | [5] 15.5% | [6] 18.1% | [7] 18.1%
active: [3] -55%

CCCCCn1c(=N)n(CC(O)COc2cccc(C)c2)c2ccccc21 (configuration not stated)
inactive: [4] 10.8% | [6] 11%
active: [1] -0.186% | [2] -16.9% | [3] 6.94% | [5] 7.34% | [7] 6.37%

Cc1ccc(C)c2c1sc1nc3nc4sc5ccccc5n4c(=N)c3c(=O)n12
inactive: [1] 78.9% | [2] 115% | [3] 121% | [4] 108% | [5] 51.1% | [6] 91.6% | [8] 94.6% | [7] 101%

CC(=O)Nc1ccc(Sc2ccc([N+](=O)[O-])o2)cc1
active: [1] -34.3% | [3] 9.62% | [4] -76.5% | [6] -82%
inactive: [2] 32.6% | [5] 26.9% | [7] 56.8%

CC(C)NCC(O)COc1ccc(CCOCC2CC2)cc1 (configuration not stated)
inactive: [1] 103% | [2] 116% | [3] 103% | [4] 102% | [5] 107% | [6] 106% | [7] 113%

COc1cccc(C2CC(=O)Nc3cc4c(cc32)OCO4)c1OC (configuration not stated)
inactive: [1] 87.5% | [2] 101% | [3] 97% | [4] 105% | [5] 94.8% | [6] 93.6% | [7] 91.6%

O=C1/C(=C/c2ccc(Cl)cc2)CN(Cc2cn(CCCNc3ccnc4cc(Cl)ccc34)nn2)C/C1=C\c1ccc(Cl)cc1
active: [1] -10.8% | [2] -87.6% | [3] -86.7% | [4] -75.6% | [5] -97.9% | [6] -64.4% | [8] -88% | [7] -75.1%

Clc1nc(-c2ccccn2)nc2sc3c(c12)CCCCCC3
inactive: [1] 42.2% | [2] 85.1% | [3] 91.4% | [4] 102% | [5] 54% | [6] 84.5% | [8] 63.4% | [7] 91.6%

Cc1nc2cc(Nc3nc(N4CCCCC4)nc(N4CCOCC4)n3)ccc2n1Cc1ccccc1
inactive: [2] 63.2% | [3] 52.8% | [4] 44.1% | [5] 65.5% | [7] 18.3%
active: [1] -8% | [6] -49.9%

C=C(C)COC(=O)c1ccccc1C(=O)OCC1(C)CO1 (configuration not stated)
inactive: [1] 102% | [2] 102% | [3] 106% | [4] 105% | [5] 104% | [6] 105% | [7] 112%

Cc1nc(NC(=O)COc2cccc(/C=C3\COc4ccccc4C3=O)c2)sc1C
inactive: [1] 53.2%
active: [2] -68.5% | [3] -44.5% | [4] -100% | [5] -58.7% | [6] -88.4% | [7] -92.4%

CC(=O)Nc1ccc(S(=O)(=O)N/N=C\c2ccc(Cl)c(Cl)c2)cc1
inactive: [1] 86.7% | [2] 99.7% | [3] 105% | [4] 99.7% | [5] 95.6% | [6] 101% | [7] 107%

O=[N+]([O-])c1ccc(C=C2C(Cl)=C(Cl)C(Cl)=C2Cl)cc1
active: [4] -59.9% | [6] -11%
inactive: [1] 47.8% | [2] 97.7% | [3] 76.1% | [5] 34.8% | [7] 73.7%

COc1ccc(-c2c3c(N)c4c(nc3nc3c2c(C)nn3-c2ccccc2)CCCCC4)cc1
inactive: [1] 61.2% | [2] 80.9% | [3] 78.8% | [4] 83.5% | [5] 62.8% | [6] 27.9% | [7] 84.2%

COc1cc2nc(N3CCC[C@H](NC4=CC(=O)c5ccccc5C4=O)C3)nc(N)c2cc1OC
inactive: [2] 105%
active: [1] -56.2% | [3] -96.1% | [4] -45.1% | [5] -77.3% | [6] -85.3% | [7] -39.2%

COc1ccc(-c2cc(=O)oc3c4c(ccc23)OCN(Cc2ccc(F)cc2)C4)cc1
inactive: [1] 62.8% | [2] 66% | [3] 59.6% | [4] 66.2% | [5] 48.8% | [6] 39.6% | [7] 79.4%

COc1ccc(-c2nn(-c3ccc(NC(=O)c4ccc(Cl)c(Cl)c4)cc3)cc2-c2ccncc2)cc1Cl
active: [7] 5.24%
inactive: [1] 64.9% | [2] 42.8% | [3] 54.3% | [4] 32.1% | [5] 31.5% | [6] 23.2%

Oc1ccc2ccccc2c1C1NN=C(c2ccccc2)S1 (configuration not stated)
inactive: [1] 20.7% | [2] 19.5% | [3] 29.4% | [4] 40.4% | [5] 17.2% | [6] 16% | [7] 23.3%

COc1nc2c(cc1S(=O)(=O)c1ccccc1)CCc1c-2cnn1-c1cccc(Cl)c1
inactive: [1] 59.6% | [2] 80.8% | [3] 63% | [4] 93.7% | [5] 87.5% | [6] 62.9% | [7] 85.4%

O=[N+]([O-])c1ccc2nc(N/N=C/c3ccc(O)cc3)sc2c1
inactive: [1] 35.1% | [2] 28.6% | [3] 47.7% | [4] 63.7% | [5] 57.9% | [6] 23.3% | [7] 33.4%

COc1ccccc1CNCCCCCCCCCCCCN1C(=O)c2ccc3c4c(ccc(c24)C1=O)C(=O)N(CCCCCCCCCCCCNCc1ccccc1OC)C3=O
active: [6] -43%
inactive: [1] 119% | [2] 70.5% | [3] 58% | [4] 74.1% | [5] 26.7% | [7] 46.6%

COc1ccc(-c2[nH]ncc2Nc2cc(OC)c(OC)c(OC)c2)cc1
active: [3] -11.7%
inactive: [1] 18% | [2] 27.3% | [4] 32.4% | [5] 23.1% | [6] 35.5% | [7] 32.5%

O=C1OCC2=C1C(c1ccc3c(c1)OCO3)CC(=O)N2c1cccc(Cl)c1 (configuration not stated)
inactive: [1] 103% | [2] 126% | [3] 100% | [4] 105% | [5] 86.7% | [6] 114% | [7] 101%
